Assay results taken from PubChem BioAssay AID624202 (National Center for Advancing Translational Sciences (NCATS), 2012).
Screen size: about 380,000 compounds; about 4,000 (1.1%) were called active. A call without a number means that no potency is given here. About 3% were inconclusive and are not listed. Calls follow the shape of the dose curve; as a rule, active = well fitted activation curve with a large enough effect; inconclusive = small, poorly fitted or top-dose-only effect; inactive = no such curve, though single readings can be large or run the other way. For the sample, actives were picked, then their nearest neighbours and some compounds at random.

Experiment: qHTS Assay to Identify Small Molecule Activators of BRCA1 Expression; also: nearly all actives have a fitted effect of over 80% in size
Conditions: MCF7-BRCA1-FFLuc reporter, luminescence, 48 h; series mostly up to 46.1 µM
How it was run: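 Cells: MCF7-BRCA1-FFLuc, 2000/well. Exposure: 48 h, 37 °C, 5% CO2. Read: luminescence, 15 min post-substrate. Controls: genistein 10 microM (maximal activation), DMSO (neutral).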
With `CCc1nnc(NC(=O)CCC(=O)NCc2ccccc2OC)s1` the Potency was “inactive”.
For `O=C(NC(=S)Nc1ccc(Br)cc1F)C1CCCCC1`, the Potency was “inactive”.
With `COc1ccc(Cc2nc3ccc(C(=O)NCC4CCOCC4)cc3o2)cc1OC` the Potency was “inactive”.
For `COc1ccccc1-c1cc2nc(C)c(CCC(=O)NC3CCCCC3)c(C)n2n1`, the Potency was “inactive”.
For `COc1ccccc1C(=O)NCCn1cc(SCc2ccccc2Cl)c2ccccc21`, the Potency was “inactive”.
For `Cc1ccc(/C=N/NC(=S)NC2CCCCC2)o1`, the Potency was 4.47 µM (active).
For `Cc1cc(C)c(NC(=O)CN2CCCCCC2)c(C)c1`, the Potency was “inactive”.
In the case of `COc1cc(OC)c(C(=O)Nc2ccc(N(C)C)cc2)cc1OC`, the Potency is reported as 8.91 µM (active).
With `Cc1cc(NC(=O)COC(=O)/C=C/c2ccc(C)o2)no1` the Potency was “inactive”.
For `COc1ccc(Nc2ncc(C(=O)N3CCN(c4ccccc4OC)CC3)c3ccccc23)cc1`, the Potency was “inactive”.
In the case of `OC(c1ccccc1)(c1ccccc1)C1CCN(CCCOc2ccccc2)CC1`, the Potency is reported as “inactive”.
In the case of `S=C(Nc1cccc(Cl)c1)Nc1ccc2c(c1)OCCO2`, the Potency is reported as 11.2 µM (active).
In the case of `O=C(c1cccs1)N1CCCC(c2nc(-c3ccc(F)cc3)no2)C1` (configuration not stated), the Potency is reported as “inactive”.
With `Fc1ccc2nc(N3CCCCC3)sc2c1` the Potency was 4.47 µM (active).
With `COc1ccc(-n2c(=O)c3ccccc3n(Cc3ccccc3Cl)c2=O)cc1` the Potency was “inactive”.
In the case of `CCCCNc1ccc(-c2nc(-c3ccncc3)no2)cc1[N+](=O)[O-]`, the Potency is reported as “inactive”.
For `COc1ccc(Cl)cc1N(C)C(=O)c1cc2c(=O)oc3ccc(C)cc3c2s1`, the Potency was “inactive”.
With `COc1ccccc1CNS(=O)(=O)c1cc(Br)cc2c1N(C(C)=O)C(C)C2` (configuration not stated) the Potency was “inactive”.
For `CC(=O)C1=C(C)NC(=O)NC1c1ccc2c(c1)OCO2` (configuration not stated), the Potency was “inactive”.
For `Cc1cccc(C(=O)OC(C)CN2CCN(C)CC2)c1` (configuration not stated), the Potency was 8.91 µM (active).
With `N#CNC1=NCN(CCc2ccccc2)CN1` the Potency was “inactive”.
In the case of `CC(C)(C(=O)NO)c1ccccc1`, the Potency is reported as “inactive”.
For `CN(Cc1ccccc1)c1ccc(/C=C/c2ccnc3ccccc23)cc1`, the Potency was “inactive”.
With `Cc1ccc(Cc2c(-c3ccco3)nc3ccc(Cl)cn23)cc1` the Potency was “inactive”.
With `COc1cc2nc(SCc3ccc(F)cc3)n3nc(CCn4c(C)nc5ccccc54)nc3c2cc1OC` the Potency was “inactive”.
In the case of `COc1ccc(CNc2nc(-c3ccc(Cl)cc3)cc(C(F)(F)F)n2)cc1`, the Potency is reported as “inactive”.
For `Cc1oc2ncn(CC(C)C)c(=O)c2c1C(=O)N1CCN(c2ccccc2F)CC1`, the Potency was “inactive”.
With `O=C(COc1ccccc1Cl)N1CCCCCCC1` the Potency was “inactive”.
For `O=C(Nc1ccc2ccccc2c1)Nc1ccc2snnc2c1`, the Potency was “inactive”.
In the case of `CC(=O)c1ccc(NC(=S)NC(=O)CC(C)C)cc1`, the Potency is reported as 7.94 µM (active).
In the case of `Cc1ccc(S(=O)(=O)N2CCCCC2)cc1NC(=O)c1cccnc1`, the Potency is reported as “inactive”.
With `Cc1sc2ncn(CC(=O)N3CCN(c4ccc(F)cc4)CC3)c(=O)c2c1S(=O)(=O)N1CCN(c2ncccn2)CC1` the Potency was “inactive”.
For `O=[N+]([O-])c1ccc(NC(=S)N2CCN(c3ccccn3)CC2)cc1`, the Potency was “inactive”.
With `CCN(CCCNC(=O)c1cc2cc3cc(OC)ccc3nc2s1)c1ccccc1` the Potency was “inactive”.
With `CC(=O)c1ccc(NC(=O)C2CCN(S(=O)(=O)c3c(C)noc3/C=C/c3ccc(C)cc3)CC2)cc1` the Potency was “inactive”.
With `Cc1scc(C(=O)NNC(=S)NCC(C)C)c1C` the Potency was “inactive”.
For `Brc1nc2ncnc(NCc3ccco3)c2[nH]1`, the Potency was “inactive”.
For `CC(C)(C)c1ccc(CN2C(=O)c3ccccc3S2(=O)=O)cc1`, the Potency was “inactive”.
With `Cc1ccc(-c2noc(-c3ccccc3C(=O)NCC3CCCO3)n2)cc1` (configuration not stated) the Potency was “inactive”.
In the case of `CCOC(=O)Cc1ccc(NC(=O)Nc2c[nH]c(=O)[nH]c2=O)cc1`, the Potency is reported as “inactive”.
In the case of `Cc1cccc(N2CCN(C(=O)c3cc4c(=O)oc5ccccc5c4s3)CC2C)c1` (configuration not stated), the Potency is reported as “inactive”.
In the case of `COC(=O)c1ccc(/C=C/c2c(-c3ccc(OC)cc3)sc3ccccc23)cc1`, the Potency is reported as “inactive”.
With `CCN(CC)C(=O)CSc1nnc(-c2ccc(S(=O)(=O)NCc3ccccc3Cl)cc2)o1` the Potency was “inactive”.
With `CC(=O)N1CCc2cc(Br)cc(S(=O)(=O)CCC(=O)NCCc3ccc(Cl)cc3)c21` the Potency was “inactive”.
With `O=C(Nc1ccc2nc3n(c(=O)c2c1)CCCC3)c1ccc(Cl)nc1` the Potency was “inactive”.
With `COc1cccc2sc3cc(NCC[C@@H]4CCCN4C)ccc3c(=O)c12` the Potency was 11.2 µM (active).
For `Cc1ccc(OCCCC(=O)Nc2ccc3c(c2)OCCO3)cc1`, the Potency was “inactive”.
For `CCOc1ccc(S(=O)(=O)N(CC(=O)NCCSCc2ccc(C)cc2)c2ccccc2)cc1`, the Potency was “inactive”.
For `O=C(NC1CCCC1)C(=O)c1c[nH]c2ccccc12`, the Potency was 11.2 µM (active).
For `COc1ccccc1CCNC(=O)c1cccn1-c1nnc(N2CCCCC2)s1`, the Potency was “inactive”.
For `Cn1c(=O)c2c(-c3ccccc3Br)n(Cc3ccccc3)cc2n(C)c1=O`, the Potency was “inactive”.
With `O=[N+]([O-])c1cccc(/C=N/Nc2ncc(Br)cn2)c1` the Potency was 4.47 µM (active).
